Several values for one entry are separate records, joined by “and”; a condition that tells them apart may be missing. Equal entries are not always repeated. In all, about 5,500 compounds went through this assay and about 2,000 (36%) were called active. About 18% were inconclusive and are not listed. Rule as the data show it: active = normalized growth mostly below about 0.91 (no sharp cut-off); inconclusive = no clear call, values can overlap the other calls; inactive = mostly above about 0.92. The list shows a part of the results.
Assay: chemical genetic growth profiling, strain panel (AID 1159580);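 also: tested at 20 µM; growth read once vehicle control cultures reached saturation at 30 °C; 1 = growth at the plate median or of vehicle wells; lower values mean less growth of the strain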
Conditions: S. cerevisiae deletion strains, growth OD

Measured: normalized growth

CCN(CC)C(=O)c1cccc(C)c1
inactive: locus YAL013W, strain DEP1, active compounds read low 1 | locus YAL021C, strain ccr4, active compounds read low 1.03 | locus YAL026C, strain drs2, active compounds read low 1.03 | locus YAL030W, strain snc1, active compounds read low 1.04 | locus YBL061C, strain skt5, active compounds read low 1.04 | locus YBR009C, strain hhf1, active compounds read low 1.01 | locus YBR021W, strain FUR4, active compounds read low 1.01 | locus YBR023C, strain chs3, active compounds read low 1.03 | locus YBR171W, strain sec66, active compounds read low 1.04 | locus YBR229C, strain ROT2, active compounds read low 1.01 | locus YBR231C, strain swc5, active compounds read low 1.05 | locus YBR279W, strain paf1, active compounds read low 1.02 | locus YCL011C, strain gbp2, active compounds read low 1.02 | locus YCL016C, strain dcc1, active compounds read low 1.03 | locus YCL029C, strain bik1, active compounds read low 0.992 | locus YCL069W, strain vba3, active compounds read low 1.04 | locus YCR088W, strain abp1, active compounds read low 1.04 | locus YDL005C, strain med2, active compounds read low 1.03 | locus YDL035C, strain GPR1, active compounds read low 1 | locus YDL040C, strain nat1, active compounds read low 1.03 | locus YDL074C, strain BRE1, active compounds read low 1.02 | locus YDL101C, strain DUN1, active compounds read low 0.999 | locus YDL134C, strain PPH21, active compounds read low 1.01 | locus YDL185W, strain tfp1, active compounds read low 0.957 | locus YDL192W, strain arf1, active compounds read low 0.996 | locus YDR001C, strain nth1, active compounds read low 1.03 | locus YDR069C, strain doa4, active compounds read low 1.02 | locus YDR101C, strain arx1, active compounds read low 1 | locus YDR137W, strain rgp1, active compounds read low 1.04 | locus YDR150W, strain NUM1, active compounds read low 0.981 | locus YDR159W, strain sac3, active compounds read low 1.05 | locus YDR162C, strain NBP2, active compounds read low 0.972 | locus YDR195W, strain ref2 1.11 | locus YDR297W, strain sur2, active compounds read low 1.03 | locus YDR318W, strain mcm21, active compounds read low 1 | locus YDR334W, strain swr1, active compounds read low 1.03 | locus YDR335W, strain msn5, active compounds read low 1.03 | locus YDR388W, active compounds read low 1.01 | locus YDR392W, strain spt3, active compounds read low 1.05 | locus YDR502C, strain sam2, active compounds read low 0.994 | locus YEL003W, strain gim4, active compounds read low 1.02 | locus YEL037C, strain rad23, active compounds read low 1.04 | locus YEL061C, strain CIN8 (second series), active compounds read low 1.02 | locus YEL061C, strain CIN8, active compounds read low 1.01 | locus YER015W, strain faa2, active compounds read low 1.03 | locus YER016W, strain bim1, active compounds read low 1.02 | locus YER110C, active compounds read low 1.01 | locus YER111C, strain swi4, active compounds read low 1.05 | locus YER155C, strain BEM2 (second series), active compounds read low 1.07 | locus YER155C, strain BEM2, active compounds read low 1.01 | locus YER167W, strain BCK2, active compounds read low 1.03 | locus YFR010W, strain ubp6, active compounds read low 1.03 | locus YGL078C, strain dbp3, active compounds read low 0.997 | locus YGL086W, strain mad1, active compounds read low 1 | locus YGL167C, strain pmr1, active compounds read low 1.03 | locus YGL173C, strain kem1, active compounds read low 1.01 | locus YGL227W, strain vid30, active compounds read low 1.04 | locus YGL240W, strain doc1, active compounds read low 1.03 | locus YGL248W, strain PDE1, active compounds read low 1.01 | locus YGL253W, strain hxk2, active compounds read low 1.02 | locus YGR078C, strain PAC10, active compounds read low 0.98 | locus YGR135W, strain pre9, active compounds read low 0.982 | locus YGR229C, strain SMI1, active compounds read low 1.01 | locus YGR252W, strain gcn5, active compounds read low 0.98 | locus YHR013C, strain ard1, active compounds read low 1.1 | locus YHR027C, strain rpn1, active compounds read low 1.02 | locus YHR030C, strain SLT2, active compounds read low 1.01 and 0.932 | locus YHR079C, strain IRE1 (second series), active compounds read low 1 | locus YHR079C, strain IRE1, active compounds read low 0.977 | locus YHR094C, strain hxt1, active compounds read low 0.997 | locus YHR129C, strain ARP1, active compounds read low 1.02 | locus YHR142W, strain chs7, active compounds read low 1.02 | locus YHR200W, strain rpn10, active compounds read low 0.998 | locus YIL066C, strain RNR3, active compounds read low 0.998 | locus YIL073C, strain SPO22, active compounds read low 0.97 | locus YIL125W, strain kgd1, active compounds read low 1 | locus YIR030C, strain dcg1, active compounds read low 0.996 | locus YJL092W, strain hpr5, active compounds read low 1.03 | locus YJL095W, strain BCK1 (second series), active compounds read low 1.04 | locus YJL095W, strain BCK1, active compounds read low 1.04 and 0.974 | locus YJL115W, strain asf1, active compounds read low 1.06 | locus YJL129C, strain trk1, active compounds read low 1.08 | locus YJL134W, strain LCB3, active compounds read low 1 | locus YJL154C, strain vps35, active compounds read low 1.03 | locus YJL164C, strain tpk1, active compounds read low 1.02 | locus YJL166W, strain qcr8, active compounds read low 1.02 | locus YJL168C, strain set2, active compounds read low 1 | locus YJL187C, strain SWE1 (second series), active compounds read low 0.994 | locus YJR043C, strain POL32, active compounds read low 0.999 | locus YJR066W, strain TOR1, active compounds read low 0.942 | locus YJR075W, strain HOC1, active compounds read low 1.02
